Only some compounds are listed: those with a hit (about 8% of all), similar ones and a draw of the others.
MCF10A rereplic: inducers of DNA re-replication in MCF 10A breast cells; Potency, µM (doses to about 46.1 µM), for the others: top-dose activity, positive = re-replication, actives largely listed as activators; 350,000 tested, 2.9% active; MCF 10A DNA re-replication, Hoechst nuclear intensity, 48 h; AID 624296; note: % of control where 0% means no effect; nearly all actives have a fitted effect of over 50% in size
HT1080-NT tox: kills 2HG-producing HT-1080-NT fibrosarcoma cells; HT-1080-NT fibrosarcoma viability, CellTiter-Glo ATP luminescence, 48 h; Potency, µM (titrated, usually from 46.1 µM), inactives show top-dose activity, negative = less viability, actives largely listed as cytotoxic; 360,000 tested, 1.6% active;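 note: NT is the 2HG producing partner of a matched IDH1 knockdown line; 0% = DMSO-treated cells and -100% = media-only wells without cells; nearly all actives have a fitted effect of over 55% in size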
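A 48-hour cytotoxicity screen used HT-1080-NT cells plated 2 hours before compound delivery. ATP-based CellTiter-Glo luminescence measured viability, normalized to DMSO and no-cell controls.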
KB-V1 cytotox: kills drug-selected multidrug resistant KB-V1 cells. KB-V1 MDR cells viability, CellTiter-Glo, 72 h. Potency, µM (titrated, usually from 46.1 µM), most hits filed as cytotoxic. 400,000 tested, 3.4% active; note: % is set by controls: 0 for no effect and ±100 for the full control effect; nearly all actives have a fitted effect of over 60% in size
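Luminescent ATP read-out (CellTiter-Glo, 10 min) measures survival of drug-selected KB-V1 MDR cells after 72 h, 37 degrees C compound exposure. Medium: phenol-red-free DMEM, 10% FBS. Values from fitted concentration-response curves.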
HT1080 IDH1KD tx: kills HT-1080 cells with IDH1 knockdown. HT-1080 IDH1 knockdown viability, ATP luminescence, 48 h. Potency, µM (top dose mostly 46.1 µM), for inactives: at the highest dose activity, negative = toxicity, most hits filed as cytotoxic. 360,000 tested, 2% active. AID 686971;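 note: 0% = DMSO wells and -100% = cell-free medium wells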
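Using the IDH1-knockdown HT-1080 line run in the same batch and compound series as the NT line, viability after 48 h at 37 °C was determined by CellTiter-Glo luminescence and expressed as % activity.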
SW480 rerep: induces DNA re-replication in SW480 colon adenocarcinoma cells | SW480 DNA re-replication, Hoechst DNA content imaging, 48 h | Potency, µM (series often up to 46.1 µM), for inactives: at the top dose re-replication activation, usual class: activators | 340,000 tested, 1.8% active | AID 624297; note: % of control where 0% means no effect; nearly all actives have a fitted effect of over 55% in size
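First, 250 cells per well were seeded. Next, compound or vehicle (23 nL) was pinned in, plates sat 48 hr at 37 C. Finally Hoechst was added for 40 min before fluorescence scanning.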
KB-3-1 cytotox: kills parental KB-3-1 adenocarcinoma cells | 400,000 tested, 1.4% active | KB-3-1 viability, CellTiter-Glo ATP luminescence, 72 h | Potency, µM (series often up to 46.1 µM), usual class: cytotoxic | AID 1347075; note: % is set by controls: 0 for no effect and ±100 for the full control effect; nearly all actives have a fitted effect of over 60% in size
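72 h, 37 °C compound treatment of KB-3-1 parental cells; CellTiter-Glo added, 10 min, luminescence read. Data corrected against DMSO-only plates and normalized before curve fitting.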
An asterisk follows results filed as active; i = inactive; ? = inconclusive; nt = no result shown; [ ] = remark or other dose. Calls come from the whole dose curve; as a rule, active = well fitted curve in the direction sought with a large enough effect; inconclusive = small, poorly fitted or top-dose-only effect, or another doubt; inactive = no such curve, though single readings can be large; an effect the other way counts as inactive or inconclusive. Potency is the fitted concentration of half-maximal effect.

SMILES	MCF10A rereplic	HT1080-NT tox	KB-V1 cytotox	HT1080 IDH1KD tx	SW480 rerep	KB-3-1 cytotox
N#Cc1c(N)n(C2CCCCC2)c2nc3ccccc3nc12	1µM*	?	?	?	8.2µM*	?
Cc1ccc(/C(N)=N/OC(=O)N2c3ccccc3Sc3ccccc32)cc1	14µM*	-1%	?	-1%	11%	i
Cc1ccc(/C=c2/sc3n(c2=O)CCCN=3)o1	7%	15%	i	9%	1%	i
COC(=O)c1sccc1NC(=S)N1CCCCC1	0%	-5%	i	-1%	1%	i
CCC(C)(C)n1nnnc1CN(Cc1ccc(Cl)cc1)Cc1ccco1	?	-4%	23µM*	-2%	1%	21µM*
Cc1cccc(NC(=O)CN2C(=O)N/C(=C/c3ccc(-c4cccc(C(=O)O)c4C)o3)C2=O)c1	5%	5%	i	-1%	-5%	i
Oc1c(C(c2ccccc2)N2CCOCC2)ccc2ccccc12 (configuration not stated)	16µM*	-14%	i	-19%	?	?
CCCCNc1ncnc2c1cnn2-c1ccc(Cl)cc1	?	12µM*	?	9.2µM*	8.2µM*	1.6µM*
O=C(Cn1cncn1)NCc1cccc(C(F)(F)F)c1	0.65µM*	-1%	i	-4%	-28%	i
C=CCc1cc(C(=O)N2CCCCC2)ccc1O	-1%	0%	21µM*	-2%	1%	?
Cc1ccc(N2C(N)=NC(N)=NC2(C)C)c(C)c1	6%	?	i	21µM*	1%	i
CC1(c2ccc3c(c2)OCO3)NC(=O)N(CC(=O)c2ccc[nH]2)C1=O (configuration not stated)	0%	1%	i	-6%	2%	i
CCC(C)Oc1ccccc1C1CC(=O)NC2=C1C(=O)CCC2 (configuration not stated)	?	?	?	?	18µM*	?
COc1ccccc1NC(=O)CSc1nnnn1-c1ccccc1OC	0.65µM*	-2%	i	2%	-33%	i
COc1ccc(CNc2nn3c(-c4cccc(C(=O)N(C)C)c4)cnc3s2)cc1	nt	13%	i	2%	nt	i
Cc1ccc(OCC(=O)N2CCc3ccccc32)cc1	17%	5%	i	8%	-5%	i
Cc1ccc(CNC(=O)C2CC(c3ccccc3C(F)(F)F)=NO2)cc1 (configuration not stated)	?	1%	i	3%	?	i
O=C(COC(=O)c1cccs1)NCc1ccco1	-13%	-1%	i	-1%	-6%	i
Cc1nc2ccccc2c2oc(C(=O)NCc3ccccn3)cc12	14%	-1%	2.6µM*	-18%	-4%	i
COc1ccc(NS(=O)(=O)c2ccc(N3CCCC3=O)cc2)cn1	10µM*	15µM*	?	18µM*	21µM*	?
CC(C(=O)Nc1ccccc1)c1ccc(-c2ccccc2)c(F)c1 (configuration not stated)	2%	?	i	21µM*	5%	?
COc1ccc(S(=O)(=O)N(CCc2ccccc2)CC(=O)N/N=C/c2ccc3c(c2)OCO3)cc1	1%	-3%	4.6µM*	3%	?	?
COC(=O)[C@@]12C[C@@H](CC(=O)N3CCN(C(=O)C4CC4)CC3)C(=O)N(Cc3ccc4c(c3)OCO4)C1=CCC(C)(C)C2	nt	-2%	i	-8%	nt	?
CC(=O)c1ccc(NC(=O)CSc2cn[nH]n2)cc1	11%	30%	i	9%	-2%	i
COc1ccccc1N1CCN(S(=O)(=O)c2cn(C)cn2)CC1	-2%	5%	i	12%	0%	i
SMILES	MCF10A rereplic	HT1080-NT tox	KB-V1 cytotox	HT1080 IDH1KD tx	SW480 rerep	KB-3-1 cytotox
O=C(NC1CCC(O)CC1)C1CCN(S(=O)(=O)c2c(Cl)cccc2Cl)CC1 (configuration not stated)	4%	-1%	i	-6%	?	i
Cc1ccc2cc(C)c3nnc(SCc4ccc(C(=O)O)cc4)n3c2c1C	23%	-3%	i	1%	0%	i
COc1ccc(CCNC(=O)CSc2nnc(-c3ccccc3)o2)cc1OC	0%	-7%	21µM*	2%	-12%	i
CN(C)C(=O)c1cccc(-c2cnc3c(NC=O)cc(-c4cccc(C(F)(F)F)c4)cn23)c1	nt	23µM*	?	18µM*	nt	i
CCC(C)NC(=O)CC(NS(=O)(=O)c1ccc(C)cc1)c1ccc(OC)cc1 (configuration not stated)	-81%	0%	8.2µM*	11%	-692%	i
Cc1ccc(S(=O)(=O)Nc2cccc3ncccc23)s1	4.6µM*	?	?	?	?	5.8µM*
COc1ccccc1CCNC(=O)C(C)n1nc(C)c2c(C)n(-c3ccccc3)nc2c1=O (configuration not stated)	11%	-5%	i	-10%	13%	i
C[C@@H]1CCCCO[C@H](CN(C)C(=O)c2ccncc2)[C@H](C)CN([C@@H](C)CO)C(=O)c2cc(NC(=O)c3ccccc3)ccc2O1	nt	-7%	i	1%	nt	i
CC(=O)c1cccc(S(=O)(=O)N2CCC(C(=O)O)CC2)c1	3%	11%	i	8%	5%	i
CC1CCCCC1NC(=O)COC(=O)c1cccn1C (configuration not stated)	-5%	2%	i	-1%	-11%	i
COc1cccc2c1C(=O)c1c(O)c3c(c(O)c1C2=O)C[C@@](O)(C(=O)CO)C[C@@H]3O[C@H]1C[C@H](N)[C@H](O)[C@H](C)O1	-1%	9.2µM*	nt	0.33µM*	-14%	?
COc1cccc2nc3cc(C)c(C)cc3nc12	-7%	18µM*	?	8.2µM*	5%	i
CCOC(=O)c1cccc(-c2c(-c3ccccc3)ncc3cc(OC)c(OC)cc23)c1	?	?	i	-26%	-3%	i
Cc1ccc(OC(F)F)c(NC(=O)Nc2cccc(C(F)(F)F)c2)c1	?	?	?	?	11µM*	?
COc1ccc(S(=O)(=O)N(CCc2ccccc2)CC(=O)NCc2ccccc2)cc1	nt	nt	i	nt	nt	i
CCc1nc(Sc2nnnn2-c2ccccc2)c2c3c(sc2n1)CCCC3	18µM*	10%	?	3%	?	i
NC(=O)CSc1nnc(COc2ccccc2)n1CCc1ccccc1	5%	4%	i	4%	-12%	i
CCN(CC)c1ccc2ccc(=O)oc2c1	?	0%	i	0%	18µM*	i
Cc1ccc(S(=O)(=O)Nc2cccc3ncccc23)cc1	6%	1%	?	-8%	11%	i
CCCCNC(=S)N(C)/N=C/c1c(C)[nH]c2ccccc12	?	-27%	?	-25%	0%	i
